Reference: ChEMBL document CHEMBL1157539, “Thousands of chemical starting points for antimalarial lead identification” (Nature, 2010)
Where “and” joins values, the source holds several entries; their conditions need not be identical. Equal values may be shown once.

Columns and labels:
Format in all cases: functional
Plasmodium falciparum [1] = experiment: GSK_TCMDC: Inhibition of Plasmodium falciparum 3D7 in whole red blood cells, using parasite LDH activity as an index of growth. Test compounds present at 2uM
Plasmodium falciparum [2] = experiment: GSK_TCMDC: Inhibition of Plasmodium falciparum Dd2 in whole red blood cells, using parasite LDH activity as an index of growth. Test compounds present at 2uM
HepG2 = experiment: GSK_TCMDC: Percent inhibition of human HepG2 cell line. Test compounds present at 10uM.

| SMILES | Inhibition (Plasmodium falciparum [1]) | Inhibition (Plasmodium falciparum [2]) [%] | Inhibition (HepG2) |
| --- | --- | --- | --- |
| C=CC[C@@H](C(=O)OCC)[C@@H]1[C@@H](N(CC=C)C(=O)OC(C)(C)C)CCN1C(=O)OCc1ccccc1 | 92% | 68 | 2% |
| CC(=O)c1ccc(N2CCN(CCC3(c4ccc(Cl)c(Cl)c4)COCN(C(=O)c4ccccc4)C3)CC2)cc1 (stereo not given) | 88% | 95 | 12% |
| Cc1cc(C(=O)Nc2ccc3c(c2)CCN3C2CCN(Cc3ccc4nsnc4c3)C2)no1 (stereo not given) | 90% | 94 | 0% |
| O=C(NCc1ccc(F)cc1)Nc1ccc(-c2cccc(-c3nc4cc(F)ccc4[nH]3)c2)cc1 | 100% | 99 | 31% |
| CC1(C)[C@H]2CC[C@@H](CNc3nc(NCC(=O)Nc4ccc5ccccc5c4)nc(N4CCC(N5CCCC5)CC4)n3)[C@@H]1C2 | 93% | 20 | 6% |
| O=C(/C=N/O)Nc1ccccc1[N+](=O)[O-] | 99% | 0 | 0% |
| COc1c(C2CCN(CCCCNC(=O)c3ccc(-c4ccc(Cl)cc4)cc3)CC2)ccc2c1C(C)(C)CCC2(C)C | 95% | 42 | 94% |
| CCc1nc(N)nc(N)c1-c1ccc(Cl)cc1 [PYRIMETHAMINE] | 94% and 93% | 0 | 71% and 66% |
| CC(C)CCNC(=O)C1Cc2c([nH]c3cc(Br)ccc23)C2(CCN(Cc3ccccc3)CC2)N1 (stereo not given) | 96% | 45 | 10% |
| Cc1cccc2nc(-c3cccc(-c4cccc(NC(=O)NCc5cccc(F)c5)c4)c3)[nH]c12 | 98% | 32 | 11% |
| CCN(CC)CCN(Cc1ccc(-c2ccc(C(F)(F)F)cc2)cc1)C(=O)Cn1c(CCc2c(F)cccc2F)nc(=O)c2ccccc21.O=C(O)C(O)C(O)C(=O)O | 100% | 61 | 36% |
| CN(C)Cc1cccc(-c2ccc(NC(=O)c3ccc4c(=O)n(Cc5ccoc5)cnc4c3)cc2)c1 | 98% | 9 | 54% |
| CCCCCCCCNCc1c(O)ccc2ccccc12.Cl | 99% | 94 | 0% |
| COc1ccc(S(=O)(=O)NC2CCN(c3ccnc4cc(Cl)ccc34)C2)cc1.O=C(O)C(F)(F)F (stereo not given) | 100% | 86 | 12% |
| O=C(O)/C=C\C(=O)O.OCCN1CCN(C2Cc3ccc(F)cc3Sc3ccc(Cl)cc32)CC1 (stereo not given) | 98% | 26 | 56% |
| Cc1cc(C(=O)CN2C(=O)NC3(CCOc4ccccc43)C2=O)c(C)n1Cc1ccco1 (stereo not given) | 93% | 42 | 13% |
| COc1c(C2CCN(CCCCNC(=O)c3ccc(-c4ccc(Cl)cc4)c(OCC(N)=O)c3)CC2)ccc2c1CCCC2 | 97% | 11 | 43% |
| COc1ccc2[nH]ccc(=NN=Cc3ccccc3)c2c1 | 100% | 99 | 0% |
| CC(=O)N(C)c1cccc(C(=O)Nc2ccc(-c3cccc(-c4nc5cc(C(F)(F)F)ccc5[nH]4)c3)cc2)c1 | 94% | 10 | 79% |
| O=C(Nc1ccc(-c2nc3ccccc3[nH]2)cc1)c1ccc([N+](=O)[O-])s1 | 100% | 77 | 83% |
| CN1CCN(Cc2cccc(Nc3nccc(Nc4ccc(Oc5ccccc5)cc4)n3)c2)CC1 | 97% | 80 | 30% |
| CN(C)CCN(Cc1ccc(-c2ccc(CNCCc3ccccc3)cc2)nc1)C(=O)CCC1CCCC1.O=C(O)C(F)(F)F | 96% | 89 | 98% |
| COC(=O)c1cccc(CNCc2cccc(-c3ccc(-c4nc5ccccc5[nH]4)s3)c2)c1.O=C(O)C(F)(F)F | 93% | 59 | 0% |
| O=C(NC1CCCC1)c1ccc(N2CCC(NCc3cccc(C(F)(F)F)c3)CC2)cc1 | 87% | 75 | 11% |
| O=C(Nc1ccc(N2CCN(Cc3cccc(F)c3)CC2)cc1)c1cccs1.O=C(O)C(F)(F)F | 95% | 92 | 0% |
| CC(C#N)Cc1ccc(-c2cnc(N)c3cc(-c4ccnc(N)n4)ccc23)cc1 (stereo not given) | 96% | 62 | 56% |
| Cn1cncc1C(=O)NC1CCN(c2ccnc(Nc3ccc(F)cc3)n2)C1 (stereo not given) | 97% | 83 | 2% |
| COC(=O)c1cccc(NC(=O)NC2CCN(c3ccnc(Nc4ccc(OC)cc4)n3)C2)c1 (stereo not given) | 99% | 65 | 1% |
| CC=CC1CCNC(C(O)c2ccnc3ccc(OC)cc23)C1 (stereo not given) | 91% | 1 | 0% |
| Cc1ccc(/C=C/C(=O)NCCCCCN2CCC(c3c[nH]c4ccccc34)CC2)cc1 | 86% | 7 | 36% |
